The text below walks through data of the supplement of paper PMC6555819.

The assay concerns PPARg homodimer (NR concentration 180 nM). Kind of assay: PBM binding z-score (relative to random genomic background probes); higher = stronger binding; sequences stand for … in GC…GCGATTGACAGCGTAGAATGAAGG
The method, boiled down: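 For binding z-scores, the reference was random background probes on custom Agilent 4×180K protein-binding microarrays. These arrays were incubated 1 h with ligand-free nuclear receptor dimers in PBS pH 7.4, 2% milk, 0.02% Triton X-100, 1 mM DTT, 0.2 mg/mL BSA and 0.4 mg/ml salmon testes DNA. Fluorescence was scanned after antibody detection of each partner (one per run) and regression-normalized.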
ATATGTAGGTTAGCTGTGGTCATTCAGACTAGGC gave a PBM binding z-score of 1.37.

As to TCTCGGAGGACACGAAAGGTCAGCGCTCGACATC, the PBM binding z-score worked out at 3.31.

In turn, TCCTGTAGATCAAAGGTTAAGAAAGCCGAAGCCT came in with a PBM binding z-score of 1.34.

Turning to TCTAGTTGGTCGAAGGTCACACACTCGAAATGCG, the PBM binding z-score worked out at 3.06.

The sequence TCATATAGGTAAAGGTGAAAGTCGAACGATATGA showed a PBM binding z-score of 1.04.

As to TAGCCTAGGTCATTCATGGGCCAGTATAGAAAGC, the PBM binding z-score was 1.08.

Turning to AGAATGAGCTTATACGTAGATCAGGGAAGAAAGT, the PBM binding z-score is -0.99.

In turn, GCGACTGGGGCAAAGCAGGTTACCATAAGGTTGG gave a PBM binding z-score of -0.306.

With ACTAGTTTGTCAGCTGAGGTCACACACAATTCGG, the PBM binding z-score was 2.72.

As for ATACCAAGGTGTTCGTGAGGTCGTTGATACTAAC, the PBM binding z-score is 0.594.

As for CCAGACAGGTGAAAGGTAAGTCAGTCTGGTACGC, the PBM binding z-score worked out at 0.848.

AGAATGAGGTTATACGTATATCAGGGAAGAAAGT displayed a PBM binding z-score of 1.21.

Take GCTATTAGTTGAAAGGGCTACCGAATGATTCTCG: the PBM binding z-score is 0.707.

As for CCTACTGGGCCAAAGGTCATTGTTTCCAATGCTC, the PBM binding z-score was 5.48.

Sequence GCTAGCAGGCCATTTGGGTCTCTCAATGACGGGC had a PBM binding z-score of -0.8.

For TCGAGTAGGTTAGTTGGGGCATTCAGCCAACATA, the PBM binding z-score is 0.105.

AATACAGGGCCACTAGGCCAGAGTAGGTACGAAT showed a PBM binding z-score of 0.246.

In turn, ATACGTAGGTTAGCTGGGGTCATTCAGACTAGGC gave a PBM binding z-score of 1.82.

In turn, GCTAGTTGGCCAGTAAAAGGTCACACACCGGTCG yielded a PBM binding z-score of 3.08.

Sequence TGTCAAAGTTCAGAGGTAACGTAAGTATCCACAC yielded a PBM binding z-score of 2.26.

ATCTCTAGGTCAGACTCAGTTCAGTGAAGAACGC showed a PBM binding z-score of 2.14.

For the sequence TCACATAGGTAAAAGGTGAAAGTCGGTGTGGTAA, the PBM binding z-score is 1.93.

Sequence TCTTGTAGATGAATAGAGGTTAAGAAAGTGCGCT had a PBM binding z-score of 0.765.

AGAATTAGGTTACCAAAGATCAGGGAAACGCTTG registered a PBM binding z-score of 1.54.

For the sequence ATCTCTAAGTAAAGTTCAGTGAAAGATCGATAGA, the PBM binding z-score was 1.44.

The sequence AATAGAGGGTCACTAGGCCAGAGTAGGTACGAAT registered a PBM binding z-score of 1.04.

On to AGAACGAGGGCACGCTGATTTGATAGCAGAGTAG, for which the PBM binding z-score turned out to be 0.292.

GGAACGAGGGCAAGTTGATGGCAGAGTTTGATGG yielded a PBM binding z-score of 0.499.

The sequence CCTAGTTGGTCAATGTCACACACGCTATAGGTAC gave a PBM binding z-score of 1.57.

The sequence TCATTTAGGTAATACAGGTGAAAGTCGGCATCTA showed a PBM binding z-score of 1.72.

As for CCTTACGGGTTACTGACAGGTTATAGCATTTGGA, the PBM binding z-score is 1.21.

Regarding ACTATTCGTTGACTTAGGGCAACCGATACGACGC, the PBM binding z-score was found to be 0.718.

Sequence ACCTCTAGGTAAGACTCAGTTCAGTGAAGAACGC returned a PBM binding z-score of 0.121.

As to CGTCCAAGGTCAATGCTAGGTCAGTGAAAGCATT, the PBM binding z-score stood at 6.35.

Sequence ACTATTAGTTGAGACGAGGGCAACCGCTAGGTTG gave a PBM binding z-score of 0.0959.

TCTTGTAGATCAAAAGAGGTTAAGAAAGTGCGCT yielded a PBM binding z-score of 0.373.

The sequence CGAACGAGGGCATGAGTTGAGAGCAAATGCCGAT yielded a PBM binding z-score of -0.198.

GCTATTAGTTGAAAGGGCAACCAAATGATTCTCG displayed a PBM binding z-score of 0.903.

Regarding CAAACTAGGTCAAAGGTCAAAGGCGAGCCAACCA, the PBM binding z-score is 4.33.

In turn, GCTTGTAGATCAACGTTAAGAAAGACTAAGCTAA showed a PBM binding z-score of -0.243.
